{"source": "PubChem BioAssay", "key": {"[1]": {"assay": "Wnt pathway potentiators raising nuclear beta-catenin – imaging, WNT3A-conditioned medium, mouse C2C12, NPC library, primary screen (AID 1117326; in the data active = nuclear beta-catenin stimulation mostly above about 4.2%, no sharp cut-off; inactive = mostly below about 10%)", "conditions": "stronger effect = higher value"}, "[2]": {"assay": "stimulators of insulin release from INS-1E, primary screen, cell-based, 5 mM glucose, NPC library (AID 1117329;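 active = compound raises insulin release from rat beta cells at 5 mM glucose, no numeric limit stated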)", "conditions": "rat INS-1E insulin secretion, at 10 µM, stronger effect = higher value"}, "[3]": {"assay": "growth inhibition of GSK3B-pretreated HCT116 cells – cell-based, CellTiter-Glo, 0.2 to 20 µM (AID 1117336;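 active = compounds lowering colon cancer cell viability after pretreatment blocking the GSK3B kinase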)", "conditions": "HCT116 viability after GSK3B inhibitor, at 20 µM, stronger effect = higher value"}, "[4]": {"assay": "inhibition of endothelial tube formation, primary screen, imaging, VEGF stimulated, CD31 staining, tube area, NPC library (AID 1117340;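 active = compound that reduces growth-factor-driven endothelial tube area in a mixed cell culture, no cutoff stated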)", "conditions": "VEGF-stimulated ADSC/ECFC co-culture, at 10 µM, stronger effect = higher value"}, "[5]": {"assay": "GLP1 release stimulators, primary, NCI-H716, NPC library (AID 1117341;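 active = compound raises GLP1 secretion from the human gut endocrine cells, with no numeric limit stated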)", "conditions": "NCI-H716 cells, at 10 µM, stronger effect = higher value"}, "[6]": {"assay": "HCT116 colon cancer cell growth inhibition, primary screen, CellTiter-Glo luminescence, NPC library (AID 1117342;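 active = compounds that lower survival of HCT116 colon cancer cells in the luminescence readout, no numeric limit stated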)", "conditions": "at 20 µM (top of the series)"}, "[7]": {"assay": "reduced SW480 viability measured with CellTiter-Glo, NPC library, primary (AID 1117343)", "conditions": "CellTiter-Glo luminescence; at 20 µM (top of the series)"}, "[8]": {"assay": "NPC library primary testing for decreased DLD-1 cell viability via CellTiter-Glo (AID 1117346;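 active = compounds that lower survival of DLD-1 colon cancer cells in the luminescence readout, no cutoff given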)", "conditions": "DLD-1 viability, CellTiter-Glo luminescence; at 20 µM (top of the series)"}, "[9]": {"assay": "liver-stage malaria parasite load reduction – cell-based, known kinase inhibitor set, luminescence, hepatoma host viability (AID 624392; call rule not given here;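 also: infected cells incubated roughly two days before readout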)", "conditions": "Plasmodium liver stage in hepatoma cells, luciferase luminescence, concentration not given here; liver cell % of control: measured here: host liver cell viability; parasite % of control: stronger effect = lower value"}, "[10]": {"assay": "altered dexamethasone sensitivity, NF-kB reporter, cell-based, luciferase, IL-1B stimulus (AID 624486; call rule not given here;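 as to percent of negative control (+Dex): 100% = mean signal of vehicle control wells on the plate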)", "conditions": "IL-1B + dexamethasone, luminescence; percent of negative control (+Dex): actives lie on both sides, concentration not given here; z-score: measured here: IL-1B alone, no Dex"}, "[11]": {"assay": "C. elegans survival during P. aeruginosa infection – whole organism (AID 651566; call rule not given here;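 also: tested at 14 µM; sign flipped so higher z means a lower ratio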)", "conditions": "C. elegans killed by P. aeruginosa, survival ratio"}, "[12]": {"assay": "pro-inflammatory signaling induction in mouse macrophages – cell-based, murine, luminescence (AID 652131; call rule not given here)", "conditions": "murine macrophage pro-inflammatory reporter, stronger effect = higher value"}, "[13]": {"biological_target": "Cellular tumor antigen p53 (Homo sapiens) (UniProt P04637)", "sequence (P04637 whole entry, looked up)": "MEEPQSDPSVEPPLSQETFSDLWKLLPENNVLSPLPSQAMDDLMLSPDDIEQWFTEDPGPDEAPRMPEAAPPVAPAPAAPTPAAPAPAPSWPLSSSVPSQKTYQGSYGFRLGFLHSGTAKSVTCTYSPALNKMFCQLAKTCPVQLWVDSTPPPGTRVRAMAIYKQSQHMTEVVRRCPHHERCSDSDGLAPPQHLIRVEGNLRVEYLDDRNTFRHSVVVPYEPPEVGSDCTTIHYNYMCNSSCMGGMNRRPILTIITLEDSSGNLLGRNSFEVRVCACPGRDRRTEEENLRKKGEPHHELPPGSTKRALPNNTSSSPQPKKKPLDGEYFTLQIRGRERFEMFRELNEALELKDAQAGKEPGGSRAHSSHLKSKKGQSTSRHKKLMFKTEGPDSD", "assay": "GFP-p53 level modulators in HPV16+ cells – imaging, known kinase inhibitor set, EGFP/DsRed ratio (AID 1053116; call rule not given here;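 also: cells exposed to compounds for 24 h at 37 °C before reading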)", "conditions": "GFP-p53 stability, stronger effect = higher value; EGFP object count: measured here: GFP-p53 positive objects count"}, "[14]": {"assay": "inducers of IRF3 signaling, differentiated THP-1 – cell-based, PMA-stimulated THP-1, luminescence (AID 1053176; call rule not given here)", "conditions": "PMA-differentiated THP-1, IRF3 reporter luminescence; stronger effect = higher value"}, "[15]": {"assay": "MELAS cybrid and Rieske KO viability enhancers – cell-based, MELAS cybrids, Rieske KO mouse fibroblasts, CellTiter-Glo, primary screen (AID 1508586;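 active = mean z-score across replicates of 1.96 or higher in either the MELAS or the Rieske mutant cell line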;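 also: z relative to plate mean and SD of compound and empty wells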)", "conditions": "low glucose"}}, "note": "Activity calls are given as the source filed them.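 The calls were made as follows, unless noted: active = compounds that lower viability of the colon cancer cells in the luminescence readout, with no numeric limit stated; inactive = the rest.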"}
{"compound": "CCN(CC)CCOC(=O)C(C)(c1ccccc1)c1ccccc1", "values": [{"measurement": "nuclear beta-catenin stimulation", "setting": "[1]; at 10 µM", "value": "1.1% (inactive)"}, {"measurement": "nuclear beta-catenin stimulation", "setting": "[1]; stimulation, at 2 µM", "value": 0.8, "unit": "%"}, {"measurement": "insulin secretion stimulation", "setting": "[2]", "value": "27.8% (active)"}, {"measurement": "viability decrease", "setting": "[3]", "value": "36.8% (inactive)"}, {"measurement": "tube area decrease", "setting": "[4]", "value": "0.6% (inactive)"}, {"measurement": "GLP1 secretion stimulation", "setting": "[5]", "value": "8.1% (inactive)"}, {"measurement": "inhibition of viability", "setting": "[6]", "value": "49.8% (inactive)"}, {"measurement": "viability decrease (inhibition)", "setting": "[7]", "value": "22.2% (inactive)"}, {"measurement": "viability decrease (inhibition)", "setting": "[8]", "value": "17.9% (inactive)"}]}
{"compound": "O=C(CCl)c1ccc(Cl)cc1Cl", "values": [{"measurement": "nuclear beta-catenin stimulation", "setting": "[1]; at 10 µM", "value": "3.3% (active)"}, {"measurement": "nuclear beta-catenin stimulation", "setting": "[1]; stimulation, at 2 µM", "value": 45.6, "unit": "%"}, {"measurement": "insulin secretion stimulation", "setting": "[2]", "value": "4.4% (inactive)"}, {"measurement": "viability decrease", "setting": "[3]", "value": "66.2% (active)"}, {"measurement": "tube area decrease", "setting": "[4]", "value": "104% (active)"}, {"measurement": "GLP1 secretion stimulation", "setting": "[5]", "value": "-6.4% (inactive)"}, {"measurement": "inhibition of viability", "setting": "[6]", "value": "88.3% (active)"}, {"measurement": "viability decrease (inhibition)", "setting": "[7]", "value": "91.8% (active)"}, {"measurement": "viability decrease (inhibition)", "setting": "[8]", "value": "64.8% (active)"}]}
{"compound": "C[C@]12C[C@@H]3S[C@H]3C[C@@H]1CC[C@H]1[C@H]3CC[C@@H](O)[C@@]3(C)CC[C@@H]12", "values": [{"measurement": "nuclear beta-catenin stimulation", "setting": "[1]; at 10 µM", "value": "-1% (inactive)"}, {"measurement": "nuclear beta-catenin stimulation", "setting": "[1]; stimulation, at 2 µM", "value": -0.5, "unit": "%"}, {"measurement": "insulin secretion stimulation", "setting": "[2]", "value": "2.4% (inactive)"}, {"measurement": "viability decrease", "setting": "[3]", "value": "-16.6% (inactive)"}, {"measurement": "tube area decrease", "setting": "[4]", "value": "10.4% (inactive)"}, {"measurement": "GLP1 secretion stimulation", "setting": "[5]", "value": "-4.2% (inactive)"}, {"measurement": "inhibition of viability", "setting": "[6]", "value": "18.8% (inactive)"}, {"measurement": "viability decrease (inhibition)", "setting": "[7]", "value": "17.2% (inactive)"}, {"measurement": "viability decrease (inhibition)", "setting": "[8]", "value": "-13.3% (inactive)"}]}
{"compound": "Oc1ccc([C@H]2CNCc3c2ccc(O)c3O)cc1O", "values": [{"measurement": "nuclear beta-catenin stimulation", "setting": "[1]; at 10 µM", "value": "0.8% (inactive)"}, {"measurement": "nuclear beta-catenin stimulation", "setting": "[1]; stimulation, at 2 µM", "value": 0.2, "unit": "%"}, {"measurement": "insulin secretion stimulation", "setting": "[2]", "value": "3.5% (inactive)"}, {"measurement": "viability decrease", "setting": "[3]", "value": "86.5% (active)"}, {"measurement": "tube area decrease", "setting": "[4]", "value": "13.1% (inactive)"}, {"measurement": "GLP1 secretion stimulation", "setting": "[5]", "value": "23.9% (active)"}, {"measurement": "inhibition of viability", "setting": "[6]", "value": "57.5% (active)"}, {"measurement": "viability decrease (inhibition)", "setting": "[7]", "value": "60.8% (active)"}, {"measurement": "viability decrease (inhibition)", "setting": "[8]", "value": "38.4% (inactive)"}]}
{"compound": "CCCCNCC(O)c1ccc(O)cc1", "note": "(centres undefined)", "values": [{"measurement": "nuclear beta-catenin stimulation", "setting": "[1]; at 10 µM", "value": "-0.1% (inactive)"}, {"measurement": "nuclear beta-catenin stimulation", "setting": "[1]; stimulation, at 2 µM", "value": 3.1, "unit": "%"}, {"measurement": "insulin secretion stimulation", "setting": "[2]", "value": "2.3% (inactive)"}, {"measurement": "viability decrease", "setting": "[3]", "value": "0.3% (inactive)"}, {"measurement": "tube area decrease", "setting": "[4]", "value": "16.9% (inactive)"}, {"measurement": "GLP1 secretion stimulation", "setting": "[5]", "value": "-2.1% (inactive)"}, {"measurement": "inhibition of viability", "setting": "[6]", "value": "8% (inactive)"}, {"measurement": "viability decrease (inhibition)", "setting": "[7]", "value": "-1.7% (inactive)"}, {"measurement": "viability decrease (inhibition)", "setting": "[8]", "value": "-9.2% (inactive)"}]}
{"compound": "CCN(CC)C(=O)N[C@@H]1C=C2c3cccc4[nH]cc(c34)C[C@@H]2N(C)C1", "values": [{"measurement": "nuclear beta-catenin stimulation", "setting": "[1]; at 10 µM", "value": "0.6% (inactive)"}, {"measurement": "nuclear beta-catenin stimulation", "setting": "[1]; stimulation, at 2 µM", "value": -0.6, "unit": "%"}, {"measurement": "insulin secretion stimulation", "setting": "[2]", "value": "2.6% (inactive)"}, {"measurement": "viability decrease", "setting": "[3]", "value": "8.2% (inactive)"}, {"measurement": "tube area decrease", "setting": "[4]", "value": "-8.2% (inactive)"}, {"measurement": "GLP1 secretion stimulation", "setting": "[5]", "value": "-1% (inactive)"}, {"measurement": "inhibition of viability", "setting": "[6]", "value": "12.2% (inactive)"}, {"measurement": "viability decrease (inhibition)", "setting": "[7]", "value": "-11.8% (inactive)"}, {"measurement": "viability decrease (inhibition)", "setting": "[8]", "value": "-5.3% (inactive)"}]}
{"compound": "O=C(NC1NNC2NNC(c3cccnc3)CC21)C1CC1", "note": "(centres undefined)", "values": [{"measurement": "liver cell % of control", "setting": "[9]", "value": 79.6, "unit": "%"}, {"measurement": "parasite % of control", "setting": "[9]", "value": "32.1% (inactive)"}, {"measurement": "percent of negative control (+Dex)", "setting": "[10]", "value": "166% (active)"}, {"measurement": "z-score", "setting": "[10]", "value": -0.58}, {"measurement": "z-score", "setting": "[11]", "value": "-1.13 (inactive)"}, {"measurement": "z-score", "setting": "[12]", "value": "4.01 (inactive)"}, {"measurement": "EGFP object count", "setting": "[13]", "value": 52}, {"measurement": "EGFP/DsRed ratio", "setting": "[13]", "value": "0.68 (active)"}, {"measurement": "fraction signal", "setting": "[14]", "value": "0.001 (inactive)"}, {"measurement": "z-score", "setting": "[15]; MELAS cybrid survival, CellTiter-Glo 48 h, stronger effect = higher value", "value": "-1.09 (inactive)"}, {"measurement": "z-score", "setting": "[15]; Rieske KO mouse fibroblast survival, CellTiter-Glo 72 h", "value": -0.386}]}
{"compound": "CCO[C@H]1O[C@@H]2OC3(C)CC[C@H]4[C@H](C)CC[C@@H]([C@H]1C)[C@@]24OO3", "values": [{"measurement": "nuclear beta-catenin stimulation", "setting": "[1]; at 10 µM", "value": "6.9% (inactive)"}, {"measurement": "nuclear beta-catenin stimulation", "setting": "[1]; stimulation, at 2 µM", "value": 25.2, "unit": "%"}, {"measurement": "insulin secretion stimulation", "setting": "[2]", "value": "2.6% (inactive)"}, {"measurement": "viability decrease", "setting": "[3]", "value": "50.5% (active)"}, {"measurement": "tube area decrease", "setting": "[4]", "value": "34.8% (inactive)"}, {"measurement": "GLP1 secretion stimulation", "setting": "[5]", "value": "6.1% (inactive)"}, {"measurement": "inhibition of viability", "setting": "[6]", "value": "34.8% (inactive)"}, {"measurement": "viability decrease (inhibition)", "setting": "[7]", "value": "37.5% (inactive)"}, {"measurement": "viability decrease (inhibition)", "setting": "[8]", "value": "37.1% (inactive)"}]}
